This is a sample that favours compounds with a hit; in the whole collection about 1.6% have one here.
Fam108B inh: mouse Fam108B serine hydrolase inhibitors, primary screen, counter-screen for RBBP9 inhibitor project, biochemical, fluorescence polarization; recombinant Fam108B, FP-Rh probe fluorescence polarization; inhibition, % at 9.51 µM; 300,000 tested, 0.33% active; AID 1947, 2009;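 active = inhibition above the screen mean inhibition plus 3 SD, computed separately per campaign, cut at about 18% in these data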;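 note: inhibitors lower polarization as less probe binds the enzyme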
MEX-5 binding: MEX-5 zinc finger RNA-binding disruptors – biochemical, C. elegans, fluorescence polarization, MLPCN library, primary screen; AID 1832, 2009; Zinc finger protein mex-5 (Caenorhabditis elegans), Q9XUB2; activity score (negative = inhibition of binding), % at 10 µM; 300,000 tested, 0.38% active; MEX-5/FITC-TCR2 RNA binding; active compounds read low;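 active = inhibition past about -25% in most replicates, and total fluorescence under double the plate's negative control median, limit read from the data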;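 note: 0% = DMSO and -100% = 5 µM competing unlabeled TCR2 RNA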
LYPLA1 counter: LYPLA1 inhibitors, primary screen, counter-screen for PME1 inhibitor project, biochemical, fluorescence polarization, FP-Rh probe ABPP; Acyl-protein thioesterase 1 (Homo sapiens), O75608; recombinant LYPLA1; inhibition, % at 5.9 µM; 320,000 tested, 0.16% active;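 active = inhibition above the mean of all tested compounds plus 3 SD, set per campaign, cut at about 14% in these data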;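 note: inhibitors block serine hydrolase probe labeling of LYPLA1 so polarization falls; 0% = enzyme with DMSO and 100% = wells lacking LYPLA1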
LYPLA2 counter: LYPLA2 inhibitors, primary screen, counter-screen for PME1 inhibitor project, biochemical, fluorescence polarization, FP-Rh probe ABPP; inhibition, % at 5.9 µM; Acyl-protein thioesterase 2 (Homo sapiens), O95372; 320,000 tested, 0.38% active; recombinant LYPLA2;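 active = inhibition above the screen-wide mean plus 3 SD, limit set per campaign, cut at about 26% in these data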;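 note: 0% = LYPLA2 with DMSO and 100% = wells lacking LYPLA2 enzyme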
Target sequence (O95372 whole entry, looked up): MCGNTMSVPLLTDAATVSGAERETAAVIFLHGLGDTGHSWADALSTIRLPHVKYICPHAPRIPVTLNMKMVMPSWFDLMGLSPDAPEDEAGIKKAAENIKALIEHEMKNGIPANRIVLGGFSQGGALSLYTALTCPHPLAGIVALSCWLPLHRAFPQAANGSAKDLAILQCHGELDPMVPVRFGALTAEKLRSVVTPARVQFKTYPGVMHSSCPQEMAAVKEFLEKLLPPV
PME-1 inh: PME-1 inhibitors via competitive probe labeling, primary screen, biochemical, fluorescence polarization, FP-Rh probe, HTS | Protein phosphatase methylesterase 1 (Homo sapiens), Q9Y570 | recombinant PME-1 | inhibition, % at 5.9 µM | 320,000 tested, 0.53% active | AID 2130, 2009;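 active = inhibition above the campaign mean of all compounds plus 3 SD, cut at about 26% in these data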;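 note: competitive labeling of PME-1 active site by serine hydrolase directed probe; 0% = PME-1 with DMSO and 100% = wells lacking PME-1 enzyme; inhibitors block probe labeling so polarization falls and inhibition rises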
Target sequence (Q9Y570 whole entry, looked up): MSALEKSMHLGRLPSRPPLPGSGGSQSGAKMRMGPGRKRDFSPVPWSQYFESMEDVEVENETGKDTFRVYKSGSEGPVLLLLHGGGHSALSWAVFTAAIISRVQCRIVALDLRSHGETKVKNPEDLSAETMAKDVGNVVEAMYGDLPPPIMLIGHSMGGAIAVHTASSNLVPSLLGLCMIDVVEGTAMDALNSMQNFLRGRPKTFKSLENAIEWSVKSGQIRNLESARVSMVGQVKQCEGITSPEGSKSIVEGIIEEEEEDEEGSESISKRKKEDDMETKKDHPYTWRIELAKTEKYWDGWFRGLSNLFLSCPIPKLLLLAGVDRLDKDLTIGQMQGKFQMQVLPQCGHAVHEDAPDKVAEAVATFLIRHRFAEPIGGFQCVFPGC
PREPL inh: PREPL enzyme inhibitors, primary screen, biochemical, fluorescence polarization. Prolyl endopeptidase-like (Homo sapiens), Q4J6C6. recombinant PREPL, fluorescence polarization activity-based probe. inhibition, % at 5.96 µM. 320,000 tested, 0.68% active;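 note: 0% = enzyme with DMSO and 100% = wells lacking enzyme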
PREPL confirm: human PREPL enzyme inhibitors, confirmation, biochemical, fluorescence polarization; shares compounds with PREPL inh; recombinant PREPL, fluorescence polarization activity probe; inhibition, % at 5.96 µM; 2,000 tested, 67% active; AID 2803, 2010;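 note: 0% = protein with DMSO and 100% = wells lacking protein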
Active calls of the source: *; ? = inconclusive; · = no result shown. Cut-off read from the data, not from the text of the source, unless noted: active = inhibition above about 43%; inactive = the rest.

SMILES	Fam108B inh	MEX-5 binding	LYPLA1 counter	LYPLA2 counter	PME-1 inh	PREPL inh	PREPL confirm
C#CCOCCOCCOCCNc1nc(N2CCN(C(=O)[C@H](Cc3ccc(O)cc3)n3cc([C@@H](N)C(C)CC)nn3)CC2)nc(N2CCN(C(=O)[C@H](Cc3cc4ccccc4[nH]3)n3cc([C@@H](N)CC(C)C)nn3)CC2)n1 (stereo partly drawn)	-2.3	5.5	-1.6	-2.4	-2.2	55.8*	47.8*
O=C(NCCCN1CCN(Cc2ccccc2)CC1)C1CCN(c2nnc(-n3cccc3)s2)CC1	0.2	1.0	3.7	13.3	-1.7	43.6*	31.6
COc1ccc(CCNC(=O)c2cc3c(=O)n4ccccc4nc3n(CCCN3CCOCC3)c2=N)cc1	3.6	0.6	-4.2	-5.8	2.4	58.4*	51.9*
COc1ccccc1Nc1ccc(N)cc1	5.6	-2.6	5.0	9.1	-0.1	83.6*	42.6
Cc1ccc(C)c(N2CCN(C(=S)Nc3ccc4nc(N5CCOCC5)cc(C)c4c3)CC2)c1	7.3	-2.1	-6.4	5.3	5.8	53.8*	38.6
C#CCOCCOCCOCCNc1nc(N2CCN(C(=O)[C@H](Cc3cc4ccccc4[nH]3)n3cc([C@@H](N)CC(C)C)nn3)CC2)nc(N2CCN(C(=O)[C@H](Cc3cc4ccccc4[nH]3)n3cc([C@@H](N)CC(C)C)nn3)CC2)n1	7.7	18.3	-1.3	-1.9	-3.9	69.0*	55.7*
COC(=O)c1cccc(N2C(=O)C3CC=CCC3C2=O)c1 (stereo not drawn)	-1.1	-0.7	-2.3	-5.8	-1.7	20.2	·
C#CCOCCOCCOCCNc1nc(N2CCN(C(=O)[C@H](Cc3ccc(O)cc3)n3cc([C@@H](N)C(C)CC)nn3)CC2)nc(N2CCN(C(=O)[C@H](Cc3cc4ccccc4[nH]3)n3cc([C@@H](N)C(C)CC)nn3)CC2)n1 (stereo partly drawn)	-0.3	0.1	-0.7	-2.4	-1.6	46.5*	41.3
CC(C)CSC1=NSC2=NC(=O)/C(=C\c3ccccc3)C(=N)N12	1.8	-5.1	-6.0	-7.6	-10.2	-8.0	·
CCS(=O)(=O)N1Cc2ccccc2CC1C(=O)N1CCN(c2cccc(C)c2C)CC1 (stereo not drawn)	-0.5	-1.9	3.0	5.9	-10.1	11.2	·
CCOc1ccc(C(=O)N/N=C(/C)C2C(=O)c3ccccc3C2=O)cc1	3.1	3.5	-0.1	-2.0	-3.3	1.4	·
Cc1ccc(N=Cc2cccc(O)c2O)c(C)c1	8.2	0.4	-2.5	1.9	24.3	55.6*	7.3
O=C1C(NS(=O)(=O)c2ccccc2)=C(N2CCN(c3ccc(F)cc3)CC2)C(=O)c2ccccc21	4.7	-1.0	1.4	5.5	5.3	58.8*	61.0*
O=C(Nc1ccc(N2CCOCC2)cc1)c1ccc2nc(-c3ccco3)c(-c3ccco3)nc2c1	-6.0	-0.5	-5.2	-2.8	-1.4	13.1	·
CCN1CCN(c2cc(C)c3cc(NC(=O)CCC(=O)N4CCN(c5ccccc5OC)CC4)ccc3n2)CC1	1.1	-1.0	-2.1	1.0	-0.1	6.1	·
O=c1c2c3c(sc2nc(NCCO)n1Cc1ccco1)CCCCC3	1.1	-1.1	3.6	3.0	7.2	4.0	·
CC(C)(C)[C@H]1COC(=O)[C@@H](Cc2ccc(F)cc2)CC/C=C/C[C@@H](CC(=O)N[C@H](CO)Cc2ccccc2)C(=O)N1	·	·	·	·	·	47.2*	41.1
O=C1OC2(CCCCC2)OC(=O)C1=CNc1ccc2c(c1)OCO2	1.9	0.5	2.4	10.1	4.1	20.3	·
CCN(CC)C(=O)CCn1nc(-c2ccc(C)cc2)c2ccccc2c1=O	-3.7	-3.2	-0.3	-1.9	-10.8	1.6	·
CN(C)c1ccc(-c2sc(Nc3ccccc3)n[n+]2-c2ccc(F)cc2)cc1	2.0	9.4	-2.4	-3.4	-2.4	10.3	·
CCOC(=O)C1=C(C)OC(N)=C(C#N)C1c1ccccc1 (stereo not drawn)	1.8	0.6	3.8	-7.0	0.4	0.3	·
O=C(Cc1ccc2c(c1)OCCO2)N1CCN(S(=O)(=O)c2cccc(C(F)(F)F)c2)CC1	-1.9	-3.1	-5.4	-1.9	1.5	80.9*	5.4
COc1ccc(-c2cn(CCC(=O)O)c(-c3ccc(Cl)nc3)n2)cc1	-6.0	·	0.4	-1.8	0.8	2.1	·
CCOC(=O)c1c(C)n(CC(O)c2ccccc2)c2ccc(O)cc12 (stereo not drawn)	3.8	-0.6	-5.8	-2.9	5.9	171.2*	6.0
O=C(CSc1nnc(COc2ccc(Cl)cc2)o1)NC1CC2CCC1C2 (stereo not drawn)	0.7	-0.5	-2.2	-1.8	0.3	46.5*	35.7
SMILES	Fam108B inh	MEX-5 binding	LYPLA1 counter	LYPLA2 counter	PME-1 inh	PREPL inh	PREPL confirm
CCOc1ccc(CN(C)C(=O)CNC(=O)c2sc3ccccc3c2Cl)cc1	·	·	-9.1	-15.4	-7.3	7.6	·
CC[C@@H](C)[C@@H]1CN([C@@H](C)CN2CCC[C@H]2CN2C(N)=NC[C@@H]2Cc2ccccc2)C(=N)N1CCCC1CCCC1	·	·	·	·	·	43.7*	49.9*
Cc1occc1-c1nnc(SCC(=O)NC2CCCC2)n1C	-2.8	2.3	1.7	4.0	2.0	7.3	·
Cc1cccc2c(=O)c(C(=O)NCc3cccs3)c[nH]c12	0.9	-2.6	-0.1	4.7	1.7	6.2	·
COc1ccc(OC)c(/C=C/c2ccc3cccc(O)c3n2)c1	3.7	-4.0	-1.5	-4.0	8.2	22.8	·
CCN(C(=O)CSc1nc(C)nc2sc3c(c12)CCC3)C1CCS(=O)(=O)C1 (stereo not drawn)	·	·	·	·	·	53.9*	37.1
Oc1[nH]c2ccccc2c1N=Nc1ccccc1F	-6.6	?	-10.1	-13.3	-11.8	-7.2	·
Cc1ccc(Sc2cnn(-c3ccccc3)c(=O)c2Cl)cc1	3.9	0.4	7.4	1.4	2.8	46.2*	38.4
CN(C(=O)COc1ccc(Cl)cc1)C1(C)CCS(=O)(=O)C1 (stereo not drawn)	-5.3	1.8	2.1	-4.2	0.4	-2.5	·
CCn1c2ccccc2c2cc([N+](=O)[O-])ccc21	-1.1	2.4	-0.1	1.4	-1.0	-1.2	·
CCCCN1C(=N)N([C@@H](CN2CCC[C@H]2CN2C(N)=NC[C@@H]2Cc2ccccc2)C(C)C)C[C@H]1Cc1ccccc1	·	·	·	·	·	64.7*	59.1*

Compound activity (PubChem BioAssay)
